{
  "source": "PubChem BioAssay AID1224860",
  "about": "(National Center for Advancing Translational Sciences (NCATS), 2016)",
  "note": "Inconclusive results are not listed. Calls of active or inactive are those of the source. Calls come from the whole dose curve; as a rule, active = well fitted cell-killing curve with a large enough effect; inconclusive = small, poorly fitted or top-dose-only effect; inactive = flat fitted curve, though single readings scatter.",
  "data": [
    {"assay": "Compound cytotoxicity measured by an ATP content assay as a counter-screen for lead compounds in human iPSC derived neural progenitor cells (hNPCs)", "conditions": "human iPSC-derived NPC viability, ATP luminescence; series mostly up to 46.1 µM; activity, negative = cytotoxicity: at the top concentration", "procedure": "National Center for Advancing Translational Sciences [NCATS] Johns Hopkins University School of Medicine Florida State University Assay Overview: Many compounds can cause cytotoxicity at high compound concentrations. […] The compound cytotoxicity may also cause side effects or toxicity in human. Thus, the compound cytotoxicity needs to be measured in each cell type and each compound incubation time - same as these in the compound screening assay. The compound cytotoxicity can be measured by cell viability assays such as the ATP content assay. We use an ATP content assay kit for cell viability measurement. It measures ATP content (level) in human iPSC derived neural progenitor cells (hNPCs) using a luminescence readout that is proportional to viable cell numbers. Decrease in the luminescence signal after the compound treatment indicates reduced cell viability and cell death caused by compound treatment.\nAssay Protocol Summary: The medium for hNPCs consists of DMEM/F12, N2 supplement (ThermoFisher, Cat.# 17502048), NEAA (ThermoFisher, Cat. # 11140050), 2 ug/ml heparin, 2 uM cyclopamine, and B27 (ThermoFisher, Cat. # 17504044). The ATP content assay kit (PerkinElmer, Cat.# 6016731) was used to determine cell viability. The reagent was reconstituted and prepared as described by the manufacturer. Cells were seeded in 384- or 1536-well assay plates and cultured at 37 C with 5% CO2 for 16 to 20 hours. The typical cell seeding density in the 1536-well plate assay is 350 cells/well in 3 ul medium for hNPCs in the tissue cultured treated/PDL coated plates. Compounds were added to cells and incubated for a specific time such as 6, 24, or 72 hours before addition of the reagent mixture of the ATP content assay kit at 1:1 ratio. After incubation at room temperature for 10 minutes, the luminescence intensity in assay plates was measured using a ViewLux plate reader (PerkinElmer). […] The percentage inhibitions of the decreased cell viability by small molecules were then calculated that indicate compound cytotoxicity.", "values": [
      {"compound": "O=c1c2ccccc2[se]n1-c1ccccc1", "Potency": "12300 nM (active)"},
      {"compound": "CC(C)N[C@@H]1CCn2c(=O)[nH]c3cccc(c32)[C@@H]1O", "activity, negative = cytotoxicity": "-2.56% (inactive)"},
      {"compound": "Cc1ccc([N+](=O)[O-])[c]2c1[O][Hg]2", "Potency": "869 nM (active)"},
      {"compound": "COP(=S)(OC)SCN1C(=O)c2ccccc2C1=O", "activity, negative = cytotoxicity": "-12.2% (inactive)"},
      {"compound": "O=C1CCC[C@@H]2[C@H]3CCCN4CCC[C@@H](CN12)[C@@H]34", "activity, negative = cytotoxicity": "-6.59% (inactive)"},
      {"compound": "CC(C)[C@H]1C(=O)N[C@H](CO)Cc2c[nH]c3cccc(c23)N1C", "activity, negative = cytotoxicity": "-7.67% (inactive)"},
      {"compound": "O=C1C=CC[C@@H]2[C@H]3CCCN4CCC[C@@H](CN12)[C@@H]34", "activity, negative = cytotoxicity": "4.73% (inactive)"},
      {"compound": "CC(C)[N+](C)(CCC(C(N)=O)(c1ccccc1)c1ccccc1)C(C)C", "activity, negative = cytotoxicity": "1.39% (inactive)"},
      {"compound": "CC(O)CN1CCN(CC(=O)[O-])CCN(CC(=O)[O-])CCN(CC(=O)[O-])CC1.[Gd+3]", "note": "(stereo not drawn)", "activity, negative = cytotoxicity": "5.47% (inactive)"},
      {"compound": "CN1CC[C@@]2(C)c3cc(OC(=O)Nc4ccccc4)ccc3N(C)[C@@H]12", "activity, negative = cytotoxicity": "-15.7% (inactive)"},
      {"compound": "Oc1ccc([C@H]2CNCc3c2ccc(O)c3O)cc1O", "activity, negative = cytotoxicity": "-5.13% (inactive)"},
      {"compound": "COC1(CS(=O)c2ccccc2)CCN(CCc2c[nH]c3ccc(F)cc23)CC1", "note": "(stereo not drawn)", "activity, negative = cytotoxicity": "0.672% (inactive)"},
      {"compound": "S=C(SSC(=S)N1CCCCC1)N1CCCCC1", "Potency": "245 nM (active)"}
    ]}
  ]
}
